S2 tox: Viability Counterscreen for Primary qHTS for Inhibitors of ATXN expression. S2 cells (HEK-293 line with an ATXN2-luciferase reporter) viability, CellTiter-Fluor protease fluorescence, 24 h. Potency, µM (highest dose often 56.7 µM), actives largely listed as cytotoxic. 400,000 tested, 0.49% active. AID 651635, 2014; note: potency is the fitted concentration of half-maximal effect; nearly all actives have a fitted effect of over 40% in size
Six1-Eya2 blk: qHTS Assay for Inhibitors of the Six1/Eya2 Interaction. Homeobox protein SIX1 (Homo sapiens) + Protein phosphatase EYA2 (Homo sapiens), …. AlphaScreen GST-Six1/His-Eya2 binding, biochemical; hits give low values. activity change, % (no concentration beside the values). 360,000 tested, 0.56% active. AID 651725, 2012; in the data active = activity change below about -65%; inconclusive = mostly about -30% to -63%; note: % is set by controls: 0 for no effect and ±100 for the full control effect
Target sequence (O00167 whole entry, looked up): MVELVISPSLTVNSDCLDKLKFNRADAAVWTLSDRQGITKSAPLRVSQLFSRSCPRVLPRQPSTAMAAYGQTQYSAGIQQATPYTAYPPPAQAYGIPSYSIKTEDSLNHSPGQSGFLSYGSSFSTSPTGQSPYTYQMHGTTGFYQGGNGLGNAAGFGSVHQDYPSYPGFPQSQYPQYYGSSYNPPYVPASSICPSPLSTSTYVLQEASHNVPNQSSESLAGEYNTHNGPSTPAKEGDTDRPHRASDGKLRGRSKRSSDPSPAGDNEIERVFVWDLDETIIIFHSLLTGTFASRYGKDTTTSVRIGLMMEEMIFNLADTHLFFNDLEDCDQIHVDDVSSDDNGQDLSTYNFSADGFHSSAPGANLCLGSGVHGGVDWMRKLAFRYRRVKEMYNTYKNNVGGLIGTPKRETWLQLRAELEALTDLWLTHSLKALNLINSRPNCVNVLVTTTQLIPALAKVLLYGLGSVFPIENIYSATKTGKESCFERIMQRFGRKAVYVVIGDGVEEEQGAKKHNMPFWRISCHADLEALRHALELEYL
Target sequence (Q15475 whole entry, looked up): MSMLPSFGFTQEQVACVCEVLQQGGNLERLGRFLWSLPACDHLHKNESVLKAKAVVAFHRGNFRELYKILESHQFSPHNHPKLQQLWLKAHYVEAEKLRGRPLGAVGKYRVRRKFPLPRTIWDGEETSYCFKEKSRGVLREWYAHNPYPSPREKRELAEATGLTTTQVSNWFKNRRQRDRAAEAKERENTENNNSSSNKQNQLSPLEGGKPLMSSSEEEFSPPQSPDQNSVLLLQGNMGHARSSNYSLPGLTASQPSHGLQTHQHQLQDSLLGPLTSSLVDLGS
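Compounds are tested against tagged Six1 and Eya2 proteins bridged by glutathione donor and nickel acceptor beads; after a one-hour incubation at 37 °C without light, AlphaScreen emission is recorded.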
CtBP-E1A inh: qHTS Assay for Inhibitors of the CtBP/E1A Interaction; activity change, % (no concentration beside the values); 340,000 tested, 0.49% active; AlphaScreen GST-E1A/His-CtBP binding, 1536-well; hits give low values; in the data active = activity change below about -65%; inconclusive = mostly about -30% to -63%; note: % is set by controls: 0 for no effect and ±100 for the full control effect
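Steps: dispense buffer (Tris pH 8.0, NaCl 300 mM, TCEP 1 mM, BSA, Tween 20); add 5X protein mix (GST-E1A, His-CtBP, 125 nM each); pin 23 nL compound; 2 h at 37 °C, dark; add 5X beads (50 ug/mL); 1 h; read.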
ATXN2 expr inh: Primary qHTS for Inhibitors of ATXN expression. HEK-293 ATXN2-luciferase reporter, luminescence, 24 h. Potency, µM (doses to about 57 µM), without a hit: top-dose activity change, negative = inhibition, usual class: inhibitors. 360,000 tested, 0.72% active. AID 1745845, 2022; note: potency is the fitted concentration of half-maximal effect; % is set by controls: 0 for no effect and ±100 for the full control effect; nearly all actives have a fitted effect of over 55% in size
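qHTS (up to 57 uM final) was run with 24 h compound exposure of reporter cells at 37 °C. Each well was multiplexed: SteadyGlo luminescence measured ATXN2-luciferase expression after a fluorogenic Gly-Phe-AFC viability readout (25 uM final).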
HepG2 viability: qHTS for Inhibitors of TGF-b: Cytotox Counterscreen | HepG2 CAGA-GFP viability, ATP luminescence, 18 h | Potency, µM (titrated, usually from 46.1 µM), for inactives: at the highest dose activity change, negative = cytotoxicity, actives largely listed as cytotoxic | 410,000 tested, 0.76% active; note: potency is the fitted concentration of half-maximal effect
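HepG2 CAGA-GFP cells (1000/well, DMEM with 1% FBS) received compound, then TGF-beta at 500 pg/mL final, and were incubated 18 hours at 37 degrees C. Viability was read by CellTiter-Glo luminescence. Media-only wells were set as complete cell-killing and DMSO as no toxicity.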
TGFb SMAD3 inh: qHTS for Inhibitors of TGF-b | HepG2 CAGA-GFP TGF-b/SMAD3 reporter, GFP fluorescence, 18 h; TGF-beta stimulated, 500 pg/mL final | AID 588855, 2011 | Potency, µM (series often up to 46.1 µM), for inactives: at the top dose activity, negative = inhibition, usual class: inhibitors | 410,000 tested, 1.2% active; note: potency is the fitted concentration of half-maximal effect; % is set by controls: 0 for no effect and ±100 for the full control effect; nearly all actives have a fitted effect of over 65% in size
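First, reporter cells (HEPG2 CAGA-GFP) rested 2 h at 37 degrees C. Next, compounds were pinned in and TGF-beta added to 500 pg/mL final. After 18 h, GFP was imaged per cell and summed per well.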
Active calls of the source: *; [ ] = another dose, or the depositor's remark. Shown are actives, neighbours in structure and some others; about 2.8% of the full set was active somewhere. Unless noted, calls come from the whole dose curve; as a rule, active = well fitted curve in the direction sought with a large enough effect; inconclusive = small, poorly fitted or top-dose-only effect, or another doubt; inactive = no such curve, though single readings can be large; an effect the other way counts as inactive or inconclusive.

`O=C(NNc1c2ccccc2nc2ccccc12)c1cccc(O)c1` gave S2 tox inactive, Six1-Eya2 blk -65*, CtBP-E1A inh -77*, ATXN2 expr inh -13%, HepG2 viability -34% and TGFb SMAD3 inh -13%.
C/C(=N\Nc1ncc(Cl)cc1Cl)c1ccccn1 was read as Six1-Eya2 blk -87*, CtBP-E1A inh -66*, HepG2 viability -41% and TGFb SMAD3 inh 89%.
For O=C(Nc1nc(-c2ccc(F)c(F)c2)cs1)Nc1ccc(F)cc1F the results were S2 tox inconclusive, Six1-Eya2 blk 2, CtBP-E1A inh -16, ATXN2 expr inh 5µM*, HepG2 viability 11% and TGFb SMAD3 inh -10%.
`CC(C)c1nnc(NC(=O)c2nc(S(=O)(=O)Cc3ccccc3F)ncc2Cl)s1` gave S2 tox 7.1µM*, Six1-Eya2 blk -13, CtBP-E1A inh -23, ATXN2 expr inh 10µM*, HepG2 viability -104% and TGFb SMAD3 inh 13µM*.
CCCOc1ccc(C(=O)NNC(=S)NC(=O)CC)cc1 was read as Six1-Eya2 blk -5, CtBP-E1A inh -4, ATXN2 expr inh 28µM*, HepG2 viability -10% and TGFb SMAD3 inh -23%.
Screening Cc1cccc(OCC(=O)Nc2ccc3c(c2)nc(CCN2CCC(C)CC2)n3C)c1 returned S2 tox inconclusive, Six1-Eya2 blk -2, CtBP-E1A inh -1, ATXN2 expr inh -21%, HepG2 viability -6% and TGFb SMAD3 inh 3%.
Screening Cc1cnc(C)c(-c2cccc3c2OC(CNC(=O)C2(c4ccc(Cl)cc4)CC2)C3)n1 (configuration not stated) returned S2 tox inactive.
Screening CCCCCCOc1ccc(/C(C)=N/NC2=NCCN2)cc1[N+](=O)[O-] returned S2 tox 18µM*, Six1-Eya2 blk -15, HepG2 viability 20µM* and TGFb SMAD3 inh inconclusive.
For COc1ccc(/C=N/NC(=O)c2ccc(Br)cc2)c(OC)c1 the results were S2 tox inactive, Six1-Eya2 blk 2, CtBP-E1A inh -14, ATXN2 expr inh 0%, HepG2 viability -11% and TGFb SMAD3 inh 5%.
CCOC(=O)C1CCN(Cc2ccc(O)c3ncccc23)CC1 was read as S2 tox inconclusive, Six1-Eya2 blk -92*, CtBP-E1A inh -98*, ATXN2 expr inh -37%, HepG2 viability 7.9µM* and TGFb SMAD3 inh inconclusive.
`O=C(CNC(=O)OCc1ccccc1)NCC(=O)N1CCCC1C(=O)OCc1ccccc1` (configuration not stated) gave S2 tox inactive, Six1-Eya2 blk 0, CtBP-E1A inh -2, ATXN2 expr inh -12%, HepG2 viability 11µM* and TGFb SMAD3 inh inconclusive.
Cc1ccc2c(c1)Oc1ccc([N+](=O)[O-])cc1C(=O)N2 was read as S2 tox inactive, Six1-Eya2 blk 0, CtBP-E1A inh -1, ATXN2 expr inh -24%, HepG2 viability 1% and TGFb SMAD3 inh 13%.
COc1ccc(NC(=O)CCS(=O)(=O)c2nc(-c3ccc4c(c3)OCO4)cc(C(F)(F)F)n2)cc1 was read as HepG2 viability 11µM* and TGFb SMAD3 inh inconclusive.
Screening C=CCOc1ccc(C(=O)/C=C2/C(=O)Nc3ccccc32)cc1 returned S2 tox inactive, Six1-Eya2 blk 1, CtBP-E1A inh 1, ATXN2 expr inh -2%, HepG2 viability -39% and TGFb SMAD3 inh 0%.
For CC(=O)Nc1cccc(-c2ccnc3c2CC(C(=O)Nc2ccc(F)c(Cl)c2)O3)c1 (configuration not stated) the results were Six1-Eya2 blk inconclusive, CtBP-E1A inh 1, ATXN2 expr inh inconclusive, HepG2 viability -29% and TGFb SMAD3 inh inconclusive.
For CCN(CCC#N)c1ccc(/C=C/c2ccnc3ccccc23)cc1 the results were HepG2 viability -44% and TGFb SMAD3 inh inconclusive.
`OCCN1CCN(c2ncnc3c2ncn3[C@H]2CN(Cc3ccc4c(c3)OCO4)C[C@@H](CO)O2)CC1` gave S2 tox inactive, Six1-Eya2 blk -3, CtBP-E1A inh 1, ATXN2 expr inh -4%, HepG2 viability -20% and TGFb SMAD3 inh 1%.
Screening CCOc1ccc(Nc2nc(N)c(C(=O)c3ccccc3Cl)s2)cc1 returned HepG2 viability -46% and TGFb SMAD3 inh 3.5µM*.
Screening CCN(Cc1ccccc1)S(=O)(=O)c1cc(C(=O)Nc2cc(Cl)cc(Cl)c2)ccc1F returned HepG2 viability -37% and TGFb SMAD3 inh 5µM*.
COc1ccc(C(=O)/C=C2/C(=O)Nc3ccccc32)c(OC)c1 was read as S2 tox inactive, Six1-Eya2 blk 4, CtBP-E1A inh 3, ATXN2 expr inh -13%, HepG2 viability 10µM* and TGFb SMAD3 inh 13µM*.
For CCc1nc(CN2CCCC(C(=O)c3ccc4c5c(cccc35)CC4)C2)c(C)[nH]1 (configuration not stated) the results were S2 tox inactive, Six1-Eya2 blk -7, CtBP-E1A inh -8, ATXN2 expr inh -33%, HepG2 viability -43% and TGFb SMAD3 inh inconclusive.
`CCc1ccc2oc(-c3cc(NC(=O)COc4ccc(C)cc4)ccc3O)nc2c1` gave HepG2 viability 21% and TGFb SMAD3 inh 24%.
For CCOc1cc(CNc2ccc(O)cc2)cc(Cl)c1OCc1ccccc1 the results were S2 tox 22µM*, ATXN2 expr inh 32µM*, HepG2 viability -95% and TGFb SMAD3 inh inconclusive.
`COC(=O)C1=C(C(=O)c2ccccc2)C(c2ccccc2)n2nnnc2N1` (configuration not stated) gave S2 tox 20µM*, Six1-Eya2 blk 7, CtBP-E1A inh -5, ATXN2 expr inh inconclusive, HepG2 viability -19% and TGFb SMAD3 inh -1%.
O=C(CCS(=O)(=O)c1ccccc1)N(Cc1cccnc1)c1nc2c(Cl)cccc2s1 was read as HepG2 viability 0% and TGFb SMAD3 inh 4µM*.
CC(C)C[C@@H](C(=O)N[C@H](C(=O)OC1CCCC1)c1ccccc1)[C@H](O)C(=O)NO was read as ATXN2 expr inh 22µM*.
Screening COc1cc(-c2cc3nc(NCc4cccc(Cl)c4)ccn3n2)cc(OC)c1OC returned S2 tox inconclusive, Six1-Eya2 blk -12, CtBP-E1A inh -15, ATXN2 expr inh 13µM*, HepG2 viability -56% and TGFb SMAD3 inh inconclusive.
For O=C(CNC(=O)c1ccccc1Br)N/N=C\c1cc([N+](=O)[O-])cc(Br)c1O the results were S2 tox inactive, Six1-Eya2 blk inconclusive, CtBP-E1A inh -73*, ATXN2 expr inh 0%, HepG2 viability 1% and TGFb SMAD3 inh -5%.
